Screening results (PubChem BioAssay)
TLR4 MyD88 comp: inhibitors of TLR4-MyD88 association in cells, primary screen, cell-based, HeLa CL3-4, BLA complementation, FRET ratio; Toll-like receptor 4 (Homo sapiens) + Myeloid differentiation primary response protein …; hit rate 0.18% among 200,000; inhibition, % at 8.4 µM; HeLa CL3-4 TLR4/MyD88 BLA complementation; in the data active means inhibition above about 25%;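 further: 0% = vehicle and 100% = reference inhibitor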
Target sequence (O00206 whole entry, looked up): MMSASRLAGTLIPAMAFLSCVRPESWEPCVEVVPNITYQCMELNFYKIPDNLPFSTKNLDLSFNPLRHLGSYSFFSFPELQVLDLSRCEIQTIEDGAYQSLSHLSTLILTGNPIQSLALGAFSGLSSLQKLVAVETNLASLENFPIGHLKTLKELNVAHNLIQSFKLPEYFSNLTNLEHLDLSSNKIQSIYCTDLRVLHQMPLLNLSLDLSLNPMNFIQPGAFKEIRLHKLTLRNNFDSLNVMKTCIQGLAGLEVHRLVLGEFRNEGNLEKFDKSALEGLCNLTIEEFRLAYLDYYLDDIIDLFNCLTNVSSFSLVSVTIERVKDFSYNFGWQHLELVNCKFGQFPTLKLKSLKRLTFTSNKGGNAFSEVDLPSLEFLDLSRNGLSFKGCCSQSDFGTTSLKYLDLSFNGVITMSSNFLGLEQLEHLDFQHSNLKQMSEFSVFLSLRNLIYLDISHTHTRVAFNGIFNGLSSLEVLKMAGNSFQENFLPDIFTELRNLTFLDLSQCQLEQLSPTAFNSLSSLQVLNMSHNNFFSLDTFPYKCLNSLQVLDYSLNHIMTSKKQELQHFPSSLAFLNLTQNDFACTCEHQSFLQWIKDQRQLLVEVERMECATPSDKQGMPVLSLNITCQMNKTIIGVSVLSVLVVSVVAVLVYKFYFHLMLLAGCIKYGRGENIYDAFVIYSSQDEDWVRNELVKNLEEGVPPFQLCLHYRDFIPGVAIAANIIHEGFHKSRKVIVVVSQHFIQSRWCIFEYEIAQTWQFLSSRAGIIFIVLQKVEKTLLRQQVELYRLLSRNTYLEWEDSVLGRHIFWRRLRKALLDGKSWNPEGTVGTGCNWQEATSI
Target sequence (Q99836 whole entry, looked up): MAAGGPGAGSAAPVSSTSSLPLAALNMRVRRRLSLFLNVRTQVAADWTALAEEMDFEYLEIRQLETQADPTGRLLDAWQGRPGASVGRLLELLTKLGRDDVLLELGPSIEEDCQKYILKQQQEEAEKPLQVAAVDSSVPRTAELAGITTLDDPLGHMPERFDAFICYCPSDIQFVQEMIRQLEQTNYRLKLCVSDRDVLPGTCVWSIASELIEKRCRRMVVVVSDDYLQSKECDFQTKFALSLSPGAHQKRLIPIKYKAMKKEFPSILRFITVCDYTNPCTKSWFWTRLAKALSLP
HSF1 inh: HSF1 inhibitors in luciferase reporter cells, primary screen, cell-based, NIH3T3, luminescence | hit rate 0.77% among 300,000 | NIH3T3-HGL HSE-luciferase, MG132-induced, luminescence 8 h; hits give low values | activity change, negative = inhibition, % at 7.5 µM (by protocol);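 active means more than half of replicate wells show activity change below -50%, luminescence cut by over half; inconclusive means some wells, but at most half, below -50%; inactive means no replicate well below -50%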;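 further: luciferase reports HSF-1 transcriptional activity via heat shock element; 0% = median of DMSO wells and -100% = zero luminescence signal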
NOD2 RIPK2 PPI: NOD2-RIPK2 binding disruptors in cells, primary screen, fluorescence, CHO cells, BLA complementation; Receptor-interacting serine/threonine-protein kinase 2 (Homo sapiens), O43353; CCF4 ratio; inhibition, % at 4.98 µM; hit rate 0.38% among 360,000; AID 624267, 2012; in the data active means inhibition above about 21%;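 further: 0% = vehicle only and 100% = reference blocker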
HSF1 activator: HSF-1 activators, primary screen, NIH3T3-HGL cells, MG132 stress, luminescence, single point; activation, % at 9 µM; NIH3T3-HGL HSF-1 luciferase reporter, 8 h; 100% = twice DMSO control signal; hit rate 1.7% among 300,000;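 active means mean replicate activation of at least 50% with a set share of replicates each reaching 50%; inconclusive means only one of those two conditions met; inactive means mean below 50% and too few replicates reaching it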;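 further: 0% = median of the neutral control wells and 100% = twice that signal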
TLR9-MyD88 block: inhibitors of TLR9-MyD88 association in cells, primary screen, cell-based, CHO, BLA complementation, fluorescence | CCF4 FRET ratio | AID 504734, 2011 | Toll-like receptor 9 (Homo sapiens) + Myeloid differentiation primary response protein … | inhibition, % at 4.98 µM | hit rate 0.21% among 340,000;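 active means inhibition above the mean over all tested compounds plus 3 SD, cut at about 21% in these data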;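 further: 0% = DMSO only wells and 100% = clavulanate BLA inhibitor control wells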
Active calls of the source: *; ? = inconclusive; . = no result given. Shown are actives, neighbours in structure and some others; about 2.4% of the full set was active somewhere.

SMILES	TLR4 MyD88 comp	HSF1 inh	NOD2 RIPK2 PPI	HSF1 activator	TLR9-MyD88 block
CC(=O)C1=C(C)OC2(O)c3ccccc3C(=O)C12O (stereo not drawn)	.	14	-18	59*	.
CCn1c(C)nc2cc(C(=O)NNC(=S)Nc3ccccc3)ccc21	13	-67*	2	-68	4
NC(=O)CC(NC(=O)c1cccc(Br)c1)c1ccc(NC2CCCCCCC2)c([N+](=O)[O-])c1 (stereo not drawn)	.	2	6	5	-7
COc1ccc(NC(=O)CSc2nc(N)c3cc4c(nc3n2)CCCC4)cc1	-5	41	6	58*	-10
O=C(Nc1ccc2ccccc2c1)c1cc(F)c(F)cc1Cl	.	53	-5	59*	-13
CCCCNc1ncnc2c1nnn2Cc1ccccc1Cl	.	-4	-3	-19	-4
COc1cc(C(=O)NNc2nc3cc4c(cc3s2)OCO4)cc(OC)c1OC	-8	26	-3	62*	-7
CCOC(=O)CCCNS(=O)(=O)c1c(C)ccc2nsnc12	-7	-89*	-1	-91	12
CCOc1ccc(N(CC(=O)NC2CCCC2)C(=O)CCC(=O)Nc2nc(C)cs2)cc1	.	-6	6	9	4
Cc1ccc(-c2nnn3c2nc(Cl)c2ccccc23)cc1	24	28	1	49	-6
Cc1cc(/C=C2\NC(=O)NC2=O)c(C)n1-c1cccnc1	.	-3	2	-7	.
CC1CCN(CC(=O)c2cccs2)CC1	6	-62*	-6	-66	-5
CC(=O)c1cnn(-c2ccccc2)c1C	-3	0	4	-4	6
Nc1c(C(=O)c2ccc(Cl)cc2)sc2nc3c(cc12)CCC3	10	27	-6	51*	-4
CC(C)CN=C(NS(=O)(=O)c1ccccc1)C(Cl)(Cl)Cl	2	-74*	-1	-77	17
CCOC(=O)C1CCN(Cc2ccc(OC)c(C)c2OC)CC1	-6	-11	-3	-1	2
Clc1nc(-c2cccnc2)nc2scc(-c3ccccc3)c12	-8	58	-7	72*	2
COc1ccc(CCNC(=O)CN(c2ccc(OC)c(OC)c2)S(C)(=O)=O)cc1OC	-4	-66*	-3	-73	1
COc1cccc(C(=O)Nc2ccc(N(C)C)cc2)c1OC	-6	35	0	71*	-1
Cc1ccnc(NC(c2ccsc2)c2ccc3ccc(C)nc3c2O)c1 (stereo not drawn)	-16	-54*	0	-67	9
C#CCOCCOCCOCCNc1nc(N2CCN(C(=O)CCCCCCCCCCNC(=O)[C@H]([C@@H](C)CC)n3cc(CCCCN=C(N)N)nn3)CC2)nc(N2CCN(C(=O)CCCCCCCCCCNC(=O)[C@@H]([C@H](C)O)n3cc(C)nn3)CC2)n1	.	.	41*	.	-3
Cc1ccc(C)c(NC(=O)COC(=O)CC2c3ccccc3CCN2S(=O)(=O)c2ccc(F)cc2)c1 (stereo not drawn)	-13	4	-12	16	-6
CCCCSc1nc(C)cc(SCC(=O)N/N=C/c2cccc(OC)c2O)n1	3	42	0	84*	6
CC(C)Cc1nnc(NC(=O)C2CC(=O)N(c3ccc4c(c3)OCCO4)C2)s1 (stereo not drawn)	.	.	-7	.	7
COC(=O)C1CN(C(=O)COc2cc(C)cc(C)c2)c2ccccc2O1 (stereo not drawn)	.	2	10	44	3
SMILES	TLR4 MyD88 comp	HSF1 inh	NOD2 RIPK2 PPI	HSF1 activator	TLR9-MyD88 block
CCCC(=O)Nc1ccc(C(=O)COC(=O)c2cc(C)oc2C)cc1	.	.	-8	.	-7
Cc1nnc(SCC(=O)Nc2ccccc2)c2ccccc12	.	33	4	52*	4
CC(C)CNS(=O)(=O)c1cc(C(=O)OCC(=O)c2ccc3c(c2)OCCO3)c(Cl)cc1Cl	-16	21	-5	69*	-3
O=C(CCCCCn1c(=S)[nH]c2cc3c(cc2c1=O)OCO3)N1CCN(C(=O)c2ccco2)CC1	16	-67*	0	-76	-1
O=C(COC(=O)CC1c2ccccc2CCN1S(=O)(=O)c1ccccc1)Nc1ccccc1 (stereo not drawn)	-9	18	6	58*	1
O=C(Cn1nc(-c2ccccc2Cl)ccc1=O)Nc1ccccc1-c1ccccc1	-3	14	-4	53*	-2
O=[N+]([O-])c1ccc(Nc2ccccc2)c2nonc12	.	-4	-10	-10	2
COC(=O)c1cc(=O)n(Cc2ccc3c(c2)OCO3)c(=Nc2ccc(F)cc2)s1	-6	-9	-9	-5	-5
CC(C)c1ccc(-n2nnnc2SCC(=O)NC2CC2)cc1	.	.	-3	.	3
CN(c1ccccc1)S(=O)(=O)c1ccc(NC(=O)c2ccccc2)cc1	-22	2	2	1	10
C[C@@H]1CCCCO[C@H](CN(C)Cc2ccc(C(=O)O)cc2)[C@@H](C)CN([C@H](C)CO)C(=O)c2cc(NC(=O)CCC(F)(F)F)ccc2O1	.	.	8	.	-14
O=C(Nc1ccc2c(c1)OCO2)c1ccc2sc([C@@H]3O[C@H](CO)[C@@H](O)[C@H]3O)nc2c1	.	.	-3	.	.
O=C(CSc1cccs1)Nc1cccc2ccccc12	-6	24	2	63*	-2
O=C(NCC1CCCO1)c1ccc(-c2ccccc2Cl)o1 (stereo not drawn)	.	41	-4	59*	-2
O=C(NCC1CCCO1)c1nn2c(C(F)(F)F)cc(-c3cc(Br)cs3)nc2c1Br (stereo not drawn)	.	19	-2	62*	-3
CCOc1ccc(C2N(c3ccc(F)cc3)C(=O)C3CCCN32)cc1OC (stereo not drawn)	-9	-52*	0	-65	-2
CCOC(=O)c1c(C)[nH]c(C(=O)/C(C#N)=C/c2ccc(OC)c(OC)c2)c1C	9	-4	-7	22	-21
Cc1cc2nc(/C=C/c3cccnc3)[nH]c2cc1C	.	-3	11	7	-3
O=C(c1ccco1)N1CCN(c2ccc(Cl)c(Cl)c2)CC1	-4	58	-2	99*	6
CCOC(=O)C[C@@H]1OC[C@H](C)N1S(=O)(=O)c1ccc(C)cc1	.	.	-6	.	.
CCN1C(=O)c2cccc3c(S(=O)(=O)N4CCCC4C(=O)O)ccc1c23 (stereo not drawn)	.	-5	8	14	-3
c1ccc2c(c1)oc1c(-c3ccc4nccn4c3)cccc12	.	.	1	.	.
CC(=O)Nc1ccc(-c2ccnc3c2CC(C)(C(=O)NCc2ccncc2)O3)cc1 (stereo not drawn)	.	.	-2	.	.
Cc1ccc(C(=O)COC(=O)c2ccc(O)cc2)cc1	0	58	-4	122*	-1
